TDP1 cell CPT: qHTS for Inhibitors of human tyrosyl-DNA phosphodiesterase 1 (TDP1): qHTS in cells in presence of CPT. Potency, µM (series often up to 46.2 µM), inactives show at the highest dose activity change, negative = growth inhibition, most hits filed as inhibitors. 420,000 tested, 12% active. chicken DT40 Tdp1-/-;hTDP1 cells + 20 nM CPT, ATP luminescence, 48 h; also: potency is read from the fitted curve at half-maximal effect; % is scaled to controls: 0 for no effect and ±100 for the full control effect; nearly all actives have a fitted effect of over 55% in size
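Cell growth measured by CellTiter-Glo luminescence after a minimum 48 h, 37 C compound exposure with 20 nM CPT in Tdp1-knockout DT40 cells stably expressing hTDP1, seeded 400/well; qHTS titration format.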
TDP1 cell noCPT: qHTS for Inhibitors of human tyrosyl-DNA phosphodiesterase 1 (TDP1): qHTS in cells in absence of CPT; AID 686978, 2013; 420,000 tested, 15% active; Potency, µM (series often up to 46.2 µM), without a hit: at the top dose activity change, negative = growth inhibition, actives largely listed as inhibitors; DT40 Tdp1-/- hTDP1 cells, no CPT, ATP luminescence, 48 h; also: potency is read from the fitted curve at half-maximal effect; % is scaled to controls: 0 for no effect and ±100 for the full control effect; nearly all actives have a fitted effect of over 55% in size
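Growth of hTDP1-complemented DT40 Tdp1-knockout cells is measured by ATP luminescence after at least 48 hr compound exposure at 37 °C, with DMSO substituting for the 20 nM CPT used in the parallel screen.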
BCR signal inh: qHTS Assay to Find Inhibitors of Chronic Active B-Cell Receptor Signaling; 340,000 tested, 0.05% active; ABC-DLBCL IkBa-CBG/CBR reporter, luminescence ratio, 4 h; Potency, µM (doses to about 46.1 µM), without a hit: at the highest dose activity change, negative = inhibition, usual class: inhibitors; active = well fitted inhibition curve with a large enough effect in the signal ratio, with a control signal flat, not every such curve was filed as active; inconclusive = small, poorly fitted or top-dose-only effect, or effect the other way, or a change in a side signal; the % refers to the signal ratio;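 also: potency is read from the fitted curve at half-maximal effect; plate controls were basal doxycycline-induced cells for no effect and cells given 10 µM MG132 for full effect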
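Doxycycline induced both beetle luciferases in TMD8 lymphoma cells; IKK-driven degradation limits the IkappaBalpha-fused green signal, while red luminescence normalises for cell number and nonspecific effects. Compounds tested up to 46 uM, 4 hrs.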
IL-1B inflam inh: qHTS for Inhibitors of Inflammasome Signaling: IL-1-beta AlphaLISA Primary Screen; THP-1 LPS/ATP IL-1B secretion, AlphaLISA, 16 h; active compounds read low; activity change, % at 57.5 µM; 360,000 tested, 4.7% active; AID 743279, 2014; in the data active = activity change below about -50%; inconclusive = mostly about -30% to -49%; also: % is scaled to controls: 0 for no effect and ±100 for the full control effect
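Secreted IL-1B measured by AlphaLISA bead assay after 16 h compound exposure of THP-1 cells; compounds (final up to 57.5 uM) added 1 h before LPS (250 ng/mL) and ATP (1.25 mM) stimulation; lower signal means less secretion.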
MCF10A rereplic: A quantitative high throughput screen for small molecules that induce DNA re-replication in MCF 10a normal breast cells. Potency, µM (doses to about 46.1 µM), without a hit: at the top dose activity, positive = re-replication, most hits filed as activators. 350,000 tested, 2.9% active. MCF 10A DNA re-replication, Hoechst nuclear intensity, 48 h; also: potency is read from the fitted curve at half-maximal effect; % of control where 0% means no effect; nearly all actives have a fitted effect of over 50% in size
SW480 rerep: A quantitative high throughput screen for small molecules that induce DNA re-replication in SW480 colon adenocarcinoma cells; SW480 DNA re-replication, Hoechst DNA content imaging, 48 h; Potency, µM (doses to about 46.1 µM), for inactives: top-dose re-replication activation, actives largely listed as activators; 340,000 tested, 1.8% active; also: potency is read from the fitted curve at half-maximal effect; % of control where 0% means no effect; nearly all actives have a fitted effect of over 55% in size
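First, 250 cells per well were seeded. Next, compound or vehicle (23 nL) was pinned in, plates sat 48 hr at 37 C. Finally Hoechst was added for 40 min before fluorescence scanning.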
* hit, by the source's call; i = inactive; ? = inconclusive; . = no result given; [ ] = remark or other dose. Hits are enriched below; roughly 19% of the tested compounds scored in any of these assays. Unless noted, calls follow the shape of the dose curve; as a rule, active = well fitted curve in the direction sought with a large enough effect; inconclusive = small, poorly fitted or top-dose-only effect, or another doubt; inactive = no such curve, though single readings can be large; an effect the other way counts as inactive or inconclusive.

SMILES | TDP1 cell CPT | TDP1 cell noCPT | BCR signal inh | IL-1B inflam inh | MCF10A rereplic | SW480 rerep
CCNC(=O)c1cc2c(c(-c3cccc(-c4ccccc4F)c3)n1)[C@@H](CCO)N(C(=O)CC1CC1)C2 | 21µM* | ? | . | 15 | . | .
COCCCN1C(=O)C(CC(=O)NCCN2CCOCC2)CC(C(=O)N(C(C)C)C(C)C)=C1C (centres undefined) | -8% | ? | . | 0 | . | .
O=C(CCNS(=O)(=O)c1ccccc1)N1CCN(C(c2ccccc2)c2ccccc2)CC1 | . | . | 3% | . | . | .
O=C(NNC(=O)c1ccccc1OCc1ccc(F)cc1)c1ccccc1O | 6.5µM* | 5.2µM* | ? | 37 | -3% | 3.3µM*
CN(C)CCNc1nc2sc3c(c2c(=O)n1Cc1ccccc1)CCCCC3 | ? | ? | -1% | -96* | 18µM* | 16%
Cc1ccc(NC(=O)C2CCN(S(=O)(=O)c3cc([N+](=O)[O-])ccc3Cl)CC2)nc1 | 16µM* | 15µM* | ? | -9 | 9% | 7%
CN(CCN1CCOCC1)C(=O)c1cc(COc2ccc(F)c(F)c2)on1 | -24% | -17% | 0% | i | 1% | ?
COc1ccccc1C(CNC(=O)C1CCN(C(=O)Nc2ccccc2)CC1)N1CCCC1 (centres undefined) | -2% | 14% | ? | -3 | 0% | 1%
Cc1ccsc1CN(Cc1ccco1)C(=O)c1ccc(Cl)cc1 | 16µM* | 13µM* | . | . | . | .
Cc1ccc(C)c(NC(=O)C2CCCN(S(=O)(=O)c3c(C)noc3/C=C/N(C)C)C2)c1 (centres undefined) | ? | ? | 11% | 9 | 18µM* | 19%
Cc1coc2c1C(=O)C(=O)c1c-2ccc2c(C)cccc12 | 2.9µM* | 4.6µM* | ? | -12 | ? | 5.2µM*
COc1ccc(Cl)cc1-c1n[nH]c(=S)n1C1CCCCC1 | -3% | 4% | 10% | 27 | 5% | 2%
O=C(c1ccc(S(=O)(=O)N2CCCCC2)cc1)N1CCCC(C(F)(F)F)C1 (centres undefined) | -21% | ? | 4% | 8 | 12% | -16%
Cc1onc(-c2c(F)cccc2Cl)c1C(=O)Nc1nnc(C(F)(F)F)s1 | 12µM* | 15µM* | ? | ? | 6% | 3%
CCC(C(=O)NC1CCC(C)CC1)n1nc(C)c2sc3ccccc3c2c1=O (centres undefined) | 15µM* | 15µM* | . | . | . | .
Cc1ccc(C)c(-c2[nH]ncc2CN2CCCC(CO)(Cc3ccccc3C)C2)c1 (centres undefined) | 7.3µM* | 13µM* | ? | -80* | ? | -1%
C=CCn1c(-c2cc(OC)cc(OC)c2)n[nH]c1=S | 1% | 0% | -1% | 1 | -3% | 1%
CC(=O)Nc1ccc(S(=O)(=O)NC2=C(N3CCN(Cc4ccccc4)CC3)C(=O)c3ccccc3C2=O)cc1 | 10µM* | ? | ? | -10 | ? | ?
COc1cc(NC(=O)CSc2nc(C)c(C(=O)Nc3ccccc3)c(-c3ccc(OC)c(OC)c3)c2C#N)c(OC)cc1Cl | 3% | -1% | . | . | . | .
Cc1ccc(-n2c(=O)[nH]c3c(C(N)=O)nc(CC(C)C)nc32)cc1 | -23% | -14% | ? | 1 | 1% | 0%
O=C(Nc1cccc(F)c1)c1cc(S(=O)(=O)NCCC2=CCCCC2)ccc1F | ? | ? | ? | -61* | ? | 5%
CC1CCN(CC(=O)Nc2ccccc2-c2ccccc2)CC1 | 18µM* | ? | 12% | 2 | ? | ?
COc1ccc(C(C)=O)cc1CSc1ccc(S(=O)(=O)N2CCOCC2)cn1 | ? | ? | -5% | -15 | 12% | -15%
CC1(C(=O)NS(=O)(=O)c2ccc(C#N)cc2)CCN1C(=O)Cc1ccccc1Cl (centres undefined) | -15% | -3% | . | 20 | . | .
CCCOc1ccc(C(=O)CCC(=O)OCC(=O)N(CC)c2c(N)n(Cc3ccccc3)c(=O)[nH]c2=O)cc1 | -12% | ? | . | 4 | -5% | 0%
SMILES | TDP1 cell CPT | TDP1 cell noCPT | BCR signal inh | IL-1B inflam inh | MCF10A rereplic | SW480 rerep
C=CCn1c(=N)c(C(=O)NCCCOC)cc2c(=O)n3cccc(C)c3nc21 | ? | ? | 4% | -18 | 4.1µM* | ?
COc1cccc(-c2nn(-c3ccccc3)cc2CN(C)C(C)c2ccon2)c1 (centres undefined) | ? | ? | 4% | 30 | 12% | 10%
Cc1ccc(S(=O)(=O)CCC(=O)OCC(=O)N2CCN(c3ccccc3)CC2)cc1 | -4% | -22% | 9% | 11 | 0% | -1%
COCCCNC(=S)N1CCC(C(=O)c2ccc3c(c2)OCCO3)CC1 | ? | -26% | -16% | -19 | 0% | 23%
Cc1ccc(S(=O)(=O)Nc2ccc3c(c2)nc(CCN2CCCCC2)n3C)cc1 | -12% | ? | -1% | -92* | -1% | ?
CCc1ccc(C(=O)C(C)OC(=O)c2nn(C)c(=O)c3ccccc23)cc1 (centres undefined) | -22% | -21% | -4% | 2 | 3% | -1%
COc1cccc(-c2cc(C(=O)Nc3cc(OC)c(OC)c(OC)c3)on2)c1 | 5.8µM* | 2.9µM* | . | . | . | .
COCC(=O)N1CCC2(CCN(Cc3ccccc3)CC2)CC1 | -2% | 0% | . | . | . | .
Cc1ccc(C(=O)Nc2nc(-c3ccco3)c(-c3ccco3)s2)o1 | 8.2µM* | 21µM* | ? | -57* | ? | 3%
C[C@H](N)CCCP(=O)(O)O | -6% | -8% | . | . | . | .
CC(=O)NCCc1ccc(C(=O)COC(=O)c2cccs2)cc1 | 3% | -4% | . | 14 | . | .
COc1cc(/C=N/NC(=O)c2cccc(S(=O)(=O)N3CCCC3)c2)cc(OC)c1O | -21% | ? | ? | -2 | 0% | 0%
CCOc1ccc(C(=O)Nc2ccc(-c3nc4cc(CC)ccc4o3)cc2)cc1 | 3.7µM* | ? | . | . | . | .
COc1ccc(-n2nc(C(=O)Nc3cc(C)ccn3)c3c4ccccc4n(C)c3c2=O)cc1 | -11% | -4% | . | . | . | .
COc1cccc(Cn2cnc(-c3ccccc3OC)c2-c2cccnc2)c1 | ? | ? | . | -6 | . | .
CN1CCN(c2ccccc2NC(=O)c2ccc(N3CCCC3)c([N+](=O)[O-])c2)CC1 | ? | ? | 1% | -78* | 2% | 11%
